# From paper PMC12529666, “Dysregulation of AGO2-miRNA dynamics underlies the AGO2-associated Lessel–Kreienkamp syndrome”
# Residue numbers refer to the chain shown, from its start.
# B1: ACACTCCA (ssRNA)
# RNA 1: GAGUUCUACAGUCCGACGAUCCCAACACACUCCACACCUGGAAUUCUCGGGUGCCAA
# RNA 2: UGGAGUGUGACAAUGGUGUUUG
# DNA 1: GATCGTCGGACTGTAGAACTC
# DNA 2: TTGGCACCCGAGAATTCCA
# modifications: constant regions annealed to DNA blockers; guide miR-122 5' phosphate
# B2: ACACTCCG (ssRNA)
# RNA 1: B1 RNA 1 with A34G
# RNA 2: UGGAGUGUGACAAUGGUGUUUG
# DNA 1: GATCGTCGGACTGTAGAACTC
# DNA 2: TTGGCACCCGAGAATTCCA
# modifications: constant regions annealed to DNA blockers; guide miR-122 5' phosphate
# B3: GTACTCCA (ssRNA)
# RNA 1: B1 RNA 1 with A27G, C28U
# RNA 2: UGGAGUGUGACAAUGGUGUUUG
# DNA 1: GATCGTCGGACTGTAGAACTC
# DNA 2: TTGGCACCCGAGAATTCCA
# modifications: constant regions annealed to DNA blockers; guide miR-122 5' phosphate
# B4: GTACTTCA (ssRNA)
# RNA 1: B1 RNA 1 with A27G, C28U, C32U
# RNA 2: UGGAGUGUGACAAUGGUGUUUG
# DNA 1: GATCGTCGGACTGTAGAACTC
# DNA 2: TTGGCACCCGAGAATTCCA
# modifications: constant regions annealed to DNA blockers; guide miR-122 5' phosphate
# B5: GCATCTCA (ssRNA)
# RNA 1: B1 RNA 1 with A27G, C30U, U31C, C32U
# RNA 2: UGGAGUGUGACAAUGGUGUUUG
# DNA 1: GATCGTCGGACTGTAGAACTC
# DNA 2: TTGGCACCCGAGAATTCCA
# modifications: constant regions annealed to DNA blockers; guide miR-122 5' phosphate
# B6: ACACTCTA (ssRNA)
# RNA 1: B1 RNA 1 with C33U
# RNA 2: UGGAGUGUGACAAUGGUGUUUG
# DNA 1: GATCGTCGGACTGTAGAACTC
# DNA 2: TTGGCACCCGAGAATTCCA
# modifications: constant regions annealed to DNA blockers; guide miR-122 5' phosphate
# B7: GCGTCCTA (ssRNA)
# RNA 1: B1 RNA 1 with A27G, A29G, C30U, U31C, C33U
# RNA 2: UGGAGUGUGACAAUGGUGUUUG
# DNA 1: GATCGTCGGACTGTAGAACTC
# DNA 2: TTGGCACCCGAGAATTCCA
# modifications: constant regions annealed to DNA blockers; guide miR-122 5' phosphate
# B8: ATACTCCG (ssRNA)
# RNA 1: B1 RNA 1 with C28U, A34G
# RNA 2: UGGAGUGUGACAAUGGUGUUUG
# DNA 1: GATCGTCGGACTGTAGAACTC
# DNA 2: TTGGCACCCGAGAATTCCA
# modifications: constant regions annealed to DNA blockers; guide miR-122 5' phosphate
# B9: ATGCTCCA (ssRNA)
# RNA 1: B1 RNA 1 with C28U, A29G
# RNA 2: UGGAGUGUGACAAUGGUGUUUG
# DNA 1: GATCGTCGGACTGTAGAACTC
# DNA 2: TTGGCACCCGAGAATTCCA
# modifications: constant regions annealed to DNA blockers; guide miR-122 5' phosphate
# B10: ACGCTTCA (ssRNA)
# RNA 1: B1 RNA 1 with A29G, C32U
# RNA 2: UGGAGUGUGACAAUGGUGUUUG
# DNA 1: GATCGTCGGACTGTAGAACTC
# DNA 2: TTGGCACCCGAGAATTCCA
# modifications: constant regions annealed to DNA blockers; guide miR-122 5' phosphate
# B11: GTACTCCG (ssRNA)
# RNA 1: B1 RNA 1 with A27G, C28U, A34G
# RNA 2: UGGAGUGUGACAAUGGUGUUUG
# DNA 1: GATCGTCGGACTGTAGAACTC
# DNA 2: TTGGCACCCGAGAATTCCA
# modifications: constant regions annealed to DNA blockers; guide miR-122 5' phosphate
# B12: ACACCCCA (ssRNA)
# RNA 1: B1 RNA 1 with U31C
# RNA 2: UGGAGUGUGACAAUGGUGUUUG
# DNA 1: GATCGTCGGACTGTAGAACTC
# DNA 2: TTGGCACCCGAGAATTCCA
# modifications: constant regions annealed to DNA blockers; guide miR-122 5' phosphate
# B13: ACATTCCA (ssRNA)
# RNA 1: B1 RNA 1 with C30U
# RNA 2: UGGAGUGUGACAAUGGUGUUUG
# DNA 1: GATCGTCGGACTGTAGAACTC
# DNA 2: TTGGCACCCGAGAATTCCA
# modifications: constant regions annealed to DNA blockers; guide miR-122 5' phosphate
# B14: ACACTTTA (ssRNA)
# RNA 1: B1 RNA 1 with C32U, C33U
# RNA 2: UGGAGUGUGACAAUGGUGUUUG
# DNA 1: GATCGTCGGACTGTAGAACTC
# DNA 2: TTGGCACCCGAGAATTCCA
# modifications: constant regions annealed to DNA blockers; guide miR-122 5' phosphate
# B15: ACACCTCA (ssRNA)
# RNA 1: B1 RNA 1 with U31C, C32U
# RNA 2: UGGAGUGUGACAAUGGUGUUUG
# DNA 1: GATCGTCGGACTGTAGAACTC
# DNA 2: TTGGCACCCGAGAATTCCA
# modifications: constant regions annealed to DNA blockers; guide miR-122 5' phosphate
# B16: ATGTCTCA (ssRNA)
# RNA 1: B1 RNA 1 with C28U, A29G, C30U, U31C, C32U
# RNA 2: UGGAGUGUGACAAUGGUGUUUG
# DNA 1: GATCGTCGGACTGTAGAACTC
# DNA 2: TTGGCACCCGAGAATTCCA
# modifications: constant regions annealed to DNA blockers; guide miR-122 5' phosphate
# B17: ACATCCTA (ssRNA)
# RNA 1: B1 RNA 1 with C30U, U31C, C33U
# RNA 2: UGGAGUGUGACAAUGGUGUUUG
# DNA 1: GATCGTCGGACTGTAGAACTC
# DNA 2: TTGGCACCCGAGAATTCCA
# modifications: constant regions annealed to DNA blockers; guide miR-122 5' phosphate
# B18: ACATCTCA (ssRNA)
# RNA 1: B1 RNA 1 with C30U, U31C, C32U
# RNA 2: UGGAGUGUGACAAUGGUGUUUG
# DNA 1: GATCGTCGGACTGTAGAACTC
# DNA 2: TTGGCACCCGAGAATTCCA
# modifications: constant regions annealed to DNA blockers; guide miR-122 5' phosphate
# B19: GCACTCCA (ssRNA)
# RNA 1: B1 RNA 1 with A27G
# RNA 2: UGGAGUGUGACAAUGGUGUUUG
# DNA 1: GATCGTCGGACTGTAGAACTC
# DNA 2: TTGGCACCCGAGAATTCCA
# modifications: constant regions annealed to DNA blockers; guide miR-122 5' phosphate
# Molecular target: AGO2 WT (phosphosite mutant background) (Homo sapiens, UniProt Q9UKV8 1-859, S387D;S824A;S828D;S831D;S834A)
# Sequence (Q9UKV8 whole entry S387D/S824A/S828D/S831D/S834A): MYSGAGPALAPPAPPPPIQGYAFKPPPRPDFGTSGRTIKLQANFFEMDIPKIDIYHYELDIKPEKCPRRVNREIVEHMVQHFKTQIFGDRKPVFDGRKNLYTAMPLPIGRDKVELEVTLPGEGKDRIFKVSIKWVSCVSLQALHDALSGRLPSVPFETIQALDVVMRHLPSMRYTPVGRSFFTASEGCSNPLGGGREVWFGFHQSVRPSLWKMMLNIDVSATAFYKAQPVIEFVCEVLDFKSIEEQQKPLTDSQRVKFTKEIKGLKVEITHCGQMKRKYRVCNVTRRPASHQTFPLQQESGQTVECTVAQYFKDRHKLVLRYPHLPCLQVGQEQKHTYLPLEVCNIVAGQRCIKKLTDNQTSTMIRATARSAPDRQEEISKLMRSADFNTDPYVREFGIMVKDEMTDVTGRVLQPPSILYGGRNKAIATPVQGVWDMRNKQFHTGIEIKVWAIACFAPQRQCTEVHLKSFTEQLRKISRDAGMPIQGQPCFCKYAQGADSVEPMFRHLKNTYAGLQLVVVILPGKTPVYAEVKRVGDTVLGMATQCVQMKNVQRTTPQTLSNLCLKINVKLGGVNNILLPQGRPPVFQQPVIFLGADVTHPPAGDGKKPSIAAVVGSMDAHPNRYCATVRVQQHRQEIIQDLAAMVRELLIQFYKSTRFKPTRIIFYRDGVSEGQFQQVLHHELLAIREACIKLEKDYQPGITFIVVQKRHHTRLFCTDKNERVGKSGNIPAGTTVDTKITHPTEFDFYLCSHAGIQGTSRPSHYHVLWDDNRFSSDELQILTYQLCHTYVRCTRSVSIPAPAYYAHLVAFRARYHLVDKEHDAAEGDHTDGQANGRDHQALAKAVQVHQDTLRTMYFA
# Assay: RNA Bind-n-Seq (nitrocellulose filter binding and sequencing); miR-122 guide loaded in AGO2; 60 min incubation; 30 mM Tris pH 8.0, 100 mM potassium acetate, 2 mM magnesium acetate, 0.5 mM TCEP, 0.005% NP-40, 0.01 mg/ml yeast tRNA; 3 nM AGO2-miR-122, 100 nM RNA library; 60; high values mean tight binding
# Conditions: protein: recombinant; tags: His6 (N-terminal, pFastBac HTA)
# How it was run: (§1)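 Fold enrichment is each target's read fraction divided by its read fraction in the input library. Sf9 insect cells expressed His-tagged AGO2 from baculovirus; the protein was loaded with a synthetic guide RNA and purified by Ni-NTA and a biotinylated capture oligo. The bound RNA was extracted, reverse-transcribed, barcode-amplified and sequenced on Illumina.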
row,Binder,binding signal
1,B1,229 fold enrichment over input
2,B2,154 fold enrichment over input
3,B3,0.714 fold enrichment over input
4,B4,0.125 fold enrichment over input
5,B5,0.126 fold enrichment over input
6,B6,0.587 fold enrichment over input
7,B7,0.123 fold enrichment over input
8,B8,0.401 fold enrichment over input
9,B9,0.416 fold enrichment over input
10,B10,0.133 fold enrichment over input
11,B11,0.327 fold enrichment over input
12,B12,0.238 fold enrichment over input
13,B13,0.267 fold enrichment over input
14,B14,0.133 fold enrichment over input
15,B15,0.251 fold enrichment over input
16,B16,0.232 fold enrichment over input
17,B17,0.139 fold enrichment over input
18,B18,0.206 fold enrichment over input
19,B19,117 fold enrichment over input

# Molecular target: AGO2 L192P (Homo sapiens, UniProt Q9UKV8 1-859, L192P;S387D;S824A;S828D;S831D;S834A)
# Sequence (Q9UKV8 whole entry L192P/S387D/S824A/S828D/S831D/S834A): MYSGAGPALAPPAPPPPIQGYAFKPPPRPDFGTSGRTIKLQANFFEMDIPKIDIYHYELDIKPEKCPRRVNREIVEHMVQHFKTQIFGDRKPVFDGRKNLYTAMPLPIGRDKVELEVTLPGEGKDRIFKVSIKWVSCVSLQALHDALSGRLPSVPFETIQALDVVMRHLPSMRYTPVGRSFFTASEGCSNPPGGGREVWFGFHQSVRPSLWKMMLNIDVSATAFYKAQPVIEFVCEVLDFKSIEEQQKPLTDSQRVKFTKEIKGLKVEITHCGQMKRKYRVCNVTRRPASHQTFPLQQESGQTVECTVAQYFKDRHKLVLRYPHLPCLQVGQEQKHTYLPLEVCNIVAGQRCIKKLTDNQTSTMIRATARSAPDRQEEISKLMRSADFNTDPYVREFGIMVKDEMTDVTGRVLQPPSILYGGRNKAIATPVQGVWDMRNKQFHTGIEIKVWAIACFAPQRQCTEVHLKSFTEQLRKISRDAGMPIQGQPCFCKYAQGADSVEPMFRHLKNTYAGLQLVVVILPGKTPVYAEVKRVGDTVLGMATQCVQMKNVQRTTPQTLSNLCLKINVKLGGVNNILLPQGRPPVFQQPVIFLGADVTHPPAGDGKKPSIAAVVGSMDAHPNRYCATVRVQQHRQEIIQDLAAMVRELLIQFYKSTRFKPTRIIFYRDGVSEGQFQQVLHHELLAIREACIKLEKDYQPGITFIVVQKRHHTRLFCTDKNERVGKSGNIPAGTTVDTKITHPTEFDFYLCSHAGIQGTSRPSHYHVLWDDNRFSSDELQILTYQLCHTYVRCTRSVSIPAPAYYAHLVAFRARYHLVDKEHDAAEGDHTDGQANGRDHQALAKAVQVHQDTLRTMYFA
# Assay: as above
# Conditions: protein: recombinant; tags: His6 (N-terminal, pFastBac HTA)
# How it was run: as §1
row,Binder,binding signal
1,B1,102 fold enrichment over input
2,B2,99.5 fold enrichment over input
3,B3,1.62 fold enrichment over input
4,B4,0.53 fold enrichment over input
5,B5,0.567 fold enrichment over input
6,B6,0.74 fold enrichment over input
7,B7,0.489 fold enrichment over input
8,B8,1.86 fold enrichment over input
9,B9,3.01 fold enrichment over input
10,B10,0.605 fold enrichment over input
11,B11,0.802 fold enrichment over input
12,B12,0.861 fold enrichment over input
13,B13,1.03 fold enrichment over input
14,B14,0.539 fold enrichment over input
15,B15,1.13 fold enrichment over input
16,B16,0.674 fold enrichment over input
17,B17,0.451 fold enrichment over input
18,B18,0.924 fold enrichment over input
19,B19,45.2 fold enrichment over input

# Molecular target: AGO2 A367P (Homo sapiens, UniProt Q9UKV8 1-859, A367P;S387D;S824A;S828D;S831D;S834A)
# Sequence (Q9UKV8 whole entry A367P/S387D/S824A/S828D/S831D/S834A): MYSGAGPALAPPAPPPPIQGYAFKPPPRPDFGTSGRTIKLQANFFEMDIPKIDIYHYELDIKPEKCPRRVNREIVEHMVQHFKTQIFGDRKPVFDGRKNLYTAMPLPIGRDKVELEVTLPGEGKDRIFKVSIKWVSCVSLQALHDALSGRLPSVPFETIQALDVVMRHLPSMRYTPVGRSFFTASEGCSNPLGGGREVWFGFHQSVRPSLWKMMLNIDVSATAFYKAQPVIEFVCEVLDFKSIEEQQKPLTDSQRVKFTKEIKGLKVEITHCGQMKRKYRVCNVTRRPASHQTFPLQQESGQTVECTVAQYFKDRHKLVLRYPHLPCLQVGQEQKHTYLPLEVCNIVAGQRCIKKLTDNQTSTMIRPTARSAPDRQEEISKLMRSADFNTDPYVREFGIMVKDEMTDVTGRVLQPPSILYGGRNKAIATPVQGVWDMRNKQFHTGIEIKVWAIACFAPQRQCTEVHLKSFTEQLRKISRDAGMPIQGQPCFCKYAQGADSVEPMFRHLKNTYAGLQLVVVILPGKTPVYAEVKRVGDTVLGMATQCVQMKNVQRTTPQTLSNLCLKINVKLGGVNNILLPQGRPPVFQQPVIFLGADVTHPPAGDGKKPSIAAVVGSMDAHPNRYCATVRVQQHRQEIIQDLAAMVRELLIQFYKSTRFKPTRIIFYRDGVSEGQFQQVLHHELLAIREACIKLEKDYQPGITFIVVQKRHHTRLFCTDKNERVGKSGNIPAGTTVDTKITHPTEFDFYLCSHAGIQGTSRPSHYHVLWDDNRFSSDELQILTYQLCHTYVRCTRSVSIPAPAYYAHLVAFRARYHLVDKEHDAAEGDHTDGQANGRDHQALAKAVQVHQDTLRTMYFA
# Assay: as above
# Conditions: protein: recombinant; tags: His6 (N-terminal, pFastBac HTA)
# How it was run: as §1
row,Binder,binding signal
1,B1,155 fold enrichment over input
2,B2,140 fold enrichment over input
3,B3,3.12 fold enrichment over input
4,B4,0.347 fold enrichment over input
5,B5,0.316 fold enrichment over input
6,B6,0.661 fold enrichment over input
7,B7,0.195 fold enrichment over input
8,B8,2.89 fold enrichment over input
9,B9,2.6 fold enrichment over input
10,B10,0.327 fold enrichment over input
11,B11,2.33 fold enrichment over input
12,B12,0.466 fold enrichment over input
13,B13,0.711 fold enrichment over input
14,B14,0.229 fold enrichment over input
15,B15,0.835 fold enrichment over input
16,B16,0.501 fold enrichment over input
17,B17,0.212 fold enrichment over input
18,B18,0.613 fold enrichment over input
19,B19,66.8 fold enrichment over input

# Molecular target: AGO2 T357M (Homo sapiens, UniProt Q9UKV8 1-859, T357M;S387D;S824A;S828D;S831D;S834A)
# Sequence (Q9UKV8 whole entry T357M/S387D/S824A/S828D/S831D/S834A): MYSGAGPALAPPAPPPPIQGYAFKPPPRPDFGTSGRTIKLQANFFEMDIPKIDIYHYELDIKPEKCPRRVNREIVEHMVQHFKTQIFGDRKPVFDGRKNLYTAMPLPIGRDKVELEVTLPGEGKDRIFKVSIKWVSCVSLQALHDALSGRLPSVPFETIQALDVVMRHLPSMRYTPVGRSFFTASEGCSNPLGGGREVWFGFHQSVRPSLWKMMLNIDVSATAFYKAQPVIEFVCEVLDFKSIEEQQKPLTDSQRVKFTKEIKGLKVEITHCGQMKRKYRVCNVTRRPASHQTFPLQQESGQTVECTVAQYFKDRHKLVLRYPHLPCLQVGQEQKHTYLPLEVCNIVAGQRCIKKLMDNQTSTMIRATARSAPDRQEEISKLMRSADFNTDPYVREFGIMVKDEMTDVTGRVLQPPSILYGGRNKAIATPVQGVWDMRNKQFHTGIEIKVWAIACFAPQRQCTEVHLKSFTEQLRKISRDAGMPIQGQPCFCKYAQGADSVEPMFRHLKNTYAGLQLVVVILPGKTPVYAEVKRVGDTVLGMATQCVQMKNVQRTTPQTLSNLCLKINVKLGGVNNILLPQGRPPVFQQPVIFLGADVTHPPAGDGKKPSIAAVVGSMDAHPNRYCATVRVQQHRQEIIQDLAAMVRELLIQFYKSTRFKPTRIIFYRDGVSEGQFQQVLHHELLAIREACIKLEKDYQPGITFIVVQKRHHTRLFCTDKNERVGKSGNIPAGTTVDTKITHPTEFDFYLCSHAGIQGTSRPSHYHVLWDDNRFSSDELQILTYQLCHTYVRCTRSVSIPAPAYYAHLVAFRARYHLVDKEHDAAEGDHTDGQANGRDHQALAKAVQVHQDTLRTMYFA
# Assay: as above
# Conditions: protein: recombinant; tags: His6 (N-terminal, pFastBac HTA)
# How it was run: as §1
row,Binder,binding signal
1,B1,154 fold enrichment over input
2,B2,108 fold enrichment over input
3,B3,0.965 fold enrichment over input
4,B4,0.645 fold enrichment over input
5,B5,0.605 fold enrichment over input
6,B6,0.72 fold enrichment over input
7,B7,0.72 fold enrichment over input
8,B8,0.632 fold enrichment over input
9,B9,0.765 fold enrichment over input
10,B10,0.624 fold enrichment over input
11,B11,0.519 fold enrichment over input
12,B12,0.678 fold enrichment over input
13,B13,0.738 fold enrichment over input
14,B14,0.707 fold enrichment over input
15,B15,0.737 fold enrichment over input
16,B16,0.678 fold enrichment over input
17,B17,0.632 fold enrichment over input
18,B18,0.57 fold enrichment over input
19,B19,44 fold enrichment over input

# Molecular target: AGO2 F182del (Homo sapiens, UniProt Q9UKV8 1-859, S387D;S824A;S828D;S831D;S834A;del182-182)
# Sequence (Q9UKV8 other isoform, or with tags, fused parts or gaps S387D;S824A;S828D;S831D;S834A;del182-182): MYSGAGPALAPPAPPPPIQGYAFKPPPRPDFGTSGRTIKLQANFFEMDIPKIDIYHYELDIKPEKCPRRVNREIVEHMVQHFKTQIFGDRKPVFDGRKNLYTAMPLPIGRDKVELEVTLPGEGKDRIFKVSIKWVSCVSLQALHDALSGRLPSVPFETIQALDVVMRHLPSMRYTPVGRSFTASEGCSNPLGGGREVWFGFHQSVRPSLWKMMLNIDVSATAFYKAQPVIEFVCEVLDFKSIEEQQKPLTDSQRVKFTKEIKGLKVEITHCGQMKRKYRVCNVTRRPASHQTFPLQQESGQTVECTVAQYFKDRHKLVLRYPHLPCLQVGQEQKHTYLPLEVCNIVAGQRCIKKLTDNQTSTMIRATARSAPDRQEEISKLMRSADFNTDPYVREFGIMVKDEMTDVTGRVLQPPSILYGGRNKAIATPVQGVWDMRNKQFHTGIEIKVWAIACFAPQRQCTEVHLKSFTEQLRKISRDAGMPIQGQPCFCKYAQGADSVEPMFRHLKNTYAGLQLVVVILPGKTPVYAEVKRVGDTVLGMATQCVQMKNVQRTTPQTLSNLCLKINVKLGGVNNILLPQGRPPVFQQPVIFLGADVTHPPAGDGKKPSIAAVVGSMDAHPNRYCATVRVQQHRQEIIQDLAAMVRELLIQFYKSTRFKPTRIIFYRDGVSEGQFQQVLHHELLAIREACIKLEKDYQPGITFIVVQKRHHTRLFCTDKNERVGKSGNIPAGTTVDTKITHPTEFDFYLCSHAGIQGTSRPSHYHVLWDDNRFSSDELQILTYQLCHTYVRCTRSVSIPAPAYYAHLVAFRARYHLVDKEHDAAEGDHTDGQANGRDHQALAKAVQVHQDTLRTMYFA
# Assay: as above
# Conditions: protein: recombinant; tags: His6 (N-terminal, pFastBac HTA)
# How it was run: as §1
row,Binder,binding signal
1,B1,116 fold enrichment over input
2,B2,91 fold enrichment over input
3,B3,4.41 fold enrichment over input
4,B4,0.936 fold enrichment over input
5,B5,0.86 fold enrichment over input
6,B6,1.96 fold enrichment over input
7,B8,3.65 fold enrichment over input
8,B9,2.78 fold enrichment over input
9,B10,0.944 fold enrichment over input
10,B11,2.42 fold enrichment over input
11,B12,2.15 fold enrichment over input
12,B13,2.93 fold enrichment over input
13,B14,0.311 fold enrichment over input
14,B15,4.6 fold enrichment over input
15,B16,1.79 fold enrichment over input
16,B17,0.299 fold enrichment over input
17,B18,2.74 fold enrichment over input
18,B19,91.6 fold enrichment over input
